In the library only some 3.7% were active in any assay of this set; here they are far more common.
BoNT-F LC inh: BoNT F light chain protease inhibition; 360,000 tested, 0.22% active; inhibition, % at 10 µM; Multiplex microsphere protease cleavage assay, flow cytometry; AID 588497; in the data active = inhibition above about 35%, passing the limit was not always enough; inconclusive = no clear call, values can overlap the other calls
Autofluor counter: compound fluorescence in toxin protease inhibitor counterscreen | compound autofluorescence counterscreen, microsphere flow cytometry; hits give high values | fluorescence intensity (concentration not given with the values) | 360,000 tested, 3.1% active | AID 624483; in the data active = fluorescence intensity above about 16000; inconclusive = no clear call, values can overlap the other calls
BoNT A protease: BoNT A light chain protease inhibition | multiplex microsphere protease substrate cleavage, flow cytometry | inhibition, % at 10 µM | 360,000 tested, 0.17% active | AID 588499
Vc quorum ag: induces V. cholerae light production without autoinducers; V. cholerae BH1578 lux reporter, luminescence, 6 h; activation, % at 18.7 µM; 350,000 tested, 0.16% active; AID 588436; in the data active = activation mostly above about 9.7%, no sharp cut-off; inconclusive = no clear call, values can overlap the other calls; inactive = mostly below about 3.7%
BJeLR lethal: kills HRASV12-expressing BJeLR cells. BJeLR (HRASV12) viability, CellTiter-Glo ATP luminescence, 48 h. 300,000 tested, 0.17% active. inhibition, % (concentration not given with the values); in the data active = inhibition above about 50%; inconclusive = no clear call, values can overlap the other calls
Anthrax LF inh2: blocks Bacillus anthracis lethal factor protease. P15917. multiplex microsphere protease cleavage assay, LF. inhibition, % at 10 µM. 360,000 tested, 0.12% active. AID 588501
Target sequence (P15917 whole entry, looked up): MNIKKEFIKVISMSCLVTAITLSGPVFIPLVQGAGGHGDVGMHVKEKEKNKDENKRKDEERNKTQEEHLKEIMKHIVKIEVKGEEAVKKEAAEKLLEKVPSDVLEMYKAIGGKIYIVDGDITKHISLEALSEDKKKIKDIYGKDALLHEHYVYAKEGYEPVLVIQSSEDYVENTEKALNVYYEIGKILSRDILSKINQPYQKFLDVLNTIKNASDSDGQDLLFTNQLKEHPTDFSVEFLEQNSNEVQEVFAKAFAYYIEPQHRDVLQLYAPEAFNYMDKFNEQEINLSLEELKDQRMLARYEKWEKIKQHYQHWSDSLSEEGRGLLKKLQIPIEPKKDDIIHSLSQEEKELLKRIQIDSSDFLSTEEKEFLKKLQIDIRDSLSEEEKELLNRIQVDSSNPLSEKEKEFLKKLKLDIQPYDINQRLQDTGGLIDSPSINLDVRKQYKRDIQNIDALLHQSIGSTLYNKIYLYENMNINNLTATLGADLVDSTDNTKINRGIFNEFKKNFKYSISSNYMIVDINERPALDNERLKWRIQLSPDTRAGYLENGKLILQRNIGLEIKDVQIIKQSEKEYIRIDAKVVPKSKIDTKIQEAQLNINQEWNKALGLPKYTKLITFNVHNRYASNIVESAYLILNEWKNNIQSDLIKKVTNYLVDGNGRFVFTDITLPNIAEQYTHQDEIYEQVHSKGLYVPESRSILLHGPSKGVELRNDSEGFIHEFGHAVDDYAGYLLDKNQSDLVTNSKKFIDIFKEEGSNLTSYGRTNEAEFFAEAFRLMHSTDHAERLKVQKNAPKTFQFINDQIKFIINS
Numbers stand for hits; . = inactive; ? = inconclusive; / = not tested or not shown; + = active, no number. Rule as the data show it, unless noted: active = inhibition above about 30%; inconclusive = no clear call, values can overlap the other calls; inactive = below that.

SMILES | BoNT-F LC inh | Autofluor counter | BoNT A protease | Vc quorum ag | BJeLR lethal | Anthrax LF inh2
CCOc1cccc(CNCCNC(=O)c2nonc2N)c1 | . | 22612 | . | . | . | .
COC(=O)C1C(c2ccccc2)C(C(=O)OCc2ccco2)C1c1ccccc1 (stereo not drawn) | . | 20681 | . | . | . | .
Cc1ccc2c(c1)N(CC(=O)N1CCCCC1)C(=O)CO2 | . | . | . | . | . | .
Cc1cc(F)cc(-c2cc(C(=O)NCC3CCCCC3)[nH]n2)c1 | . | . | . | . | / | .
O=C(Nc1ccccc1)C1CC(=O)N(Cc2ccccc2)C1 (stereo not drawn) | . | . | . | . | . | .
CCN1/C(=C/c2ccc3ccccc3[n+]2CC)C=Cc2ccccc21 | . | . | . | . | 62 | .
CC(=O)OC1C(=O)N(Cc2ccccc2)C1c1ccc(C)cc1 (stereo not drawn) | . | . | . | . | / | .
COc1ccccc1NC(=O)N1CCC(c2nc3cc(C)c(C)cc3[nH]2)CC1 | . | . | . | . | . | .
Cc1ccc(-c2nc3cc(Cl)ccc3o2)cc1 | / | / | / | . | . | /
Cc1ccc(C)c(NC(=O)c2ccc(N(C)S(C)(=O)=O)cc2)c1 | . | 20420 | . | . | . | .
COc1ccc(N2CC(C(=O)NCCc3ccc(OC)c(OC)c3)CC2=O)cc1 (stereo not drawn) | . | 22233 | . | . | . | .
O=c1cc(CN2CCN(c3ccc(Cl)c(Cl)c3)CC2)c2c(ccc3ccccc32)o1 | . | . | . | / | / | .
Cc1noc(C)c1C(=O)N1CCN(C(=O)c2sc3cc(Cl)ccc3c2Cl)CC1 | . | 18980 | . | . | . | .
OCC1OC(n2ccc3c2ncn2ncnc32)C(O)C1O (stereo not drawn) | . | . | . | . | / | .
O=C(NC1CCCc2ccccc21)C1CCN(S(=O)(=O)c2ccccc2)CC1 (stereo not drawn) | . | . | . | . | . | .
CC(C)OC(=O)c1cc2ccccc2[nH]1 | . | 21156 | . | . | . | .
Cc1cc(C)c2c(C)nn(C3CCCCC3)c2n1 | . | 16323 | ? | . | . | .
COc1cccc2c1OC[C@@H](CO)[C@H]2N(C)C(=O)Nc1ccc(Cl)cc1 | . | 21011 | . | . | . | .
O=C(NC1CCN(Cc2ccccc2)CC1)C1COc2ccccc2O1 (stereo not drawn) | . | . | . | . | . | .
Cc1ccccc1C(=O)Nc1cccc(NC(=S)NC(=O)c2cccs2)c1 | . | ? | . | + | . | .
Cc1noc(C)c1Cn1c(C)c(C(=O)NCc2ccc3c(c2)OCCO3)sc1=O | . | . | . | . | / | .
O=C(CSc1nnc(-c2cc3ccccc3cc2O)n1Cc1ccco1)N1CCc2ccccc2C1 | . | . | . | . | . | .
O=C(NCc1cccc(Cl)c1)c1ccc2c(c1)OCO2 | . | 21016 | ? | . | . | .
COC(=O)c1ccc2c(=O)[nH]c(CN3c4ccccc4CC3C)nc2c1 (stereo not drawn) | . | 19519 | ? | . | . | .
COc1ccc(NC(=O)c2oc3ccccc3c2NC(=O)c2ccco2)cc1 | . | 21689 | . | . | . | .
SMILES | BoNT-F LC inh | Autofluor counter | BoNT A protease | Vc quorum ag | BJeLR lethal | Anthrax LF inh2
Cc1cc(=O)[nH]c(SCc2cccc3cccnc23)n1 | . | . | . | . | / | .
CCOC(=O)c1nn(-c2ccc3c(c2)OCCO3)cc1O | . | . | . | . | . | .
c1cn2c(-c3ccc(N4CCOCC4)cc3)cncc2n1 | . | . | . | . | / | .
CCn1cc(C(=O)NCc2ccco2)c(=O)c2cc(S(=O)(=O)N3CC(C)CC(C)C3)ccc21 (stereo not drawn) | . | 19725 | . | . | 88 | .
Cc1ccc(CNc2ncccc2-c2nc3cc(Cl)ccc3o2)cc1 | . | 22598 | . | . | . | .
CC(N)c1csc(Nc2ncccn2)n1 (stereo not drawn) | . | . | . | . | / | .
Nc1nc(Cl)cc(Oc2ccc(Cl)cc2)n1 | . | . | . | . | . | .
Cc1cc(C)c2c(n1)sc1c(N3CCN(CCO)CC3)ncnc12 | . | 17147 | . | . | . | .
COc1ccc(/C=C/C(=O)c2ccc([N+](=O)[O-])o2)cc1OC | / | / | / | / | 70 | /
CCC(=O)N1CCCC(C(=O)NS(=O)(=O)c2cc(C)c(Cl)cc2C)CC1 (stereo not drawn) | . | . | . | . | / | .
Cc1ccc(-c2nc3sc4c(c3c(=O)n2N)CC(C)(C)OC4)cc1 | . | . | . | 17 | . | .

High-throughput results as filed in PubChem.
